Results reported in PubChem BioAssay (NCI).
Compounds without any hit were thinned out: in the full panel of roughly 79,000, 15% have a hit. The source made the active and inactive calls. No stated cut-off is given here; in the data, active means growth inhibition above about 70%; inactive means the rest.

Tests used:
[1] = NCI Yeast Anticancer Drug Screen. Data for the rad52 strain (AID 147);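 further: 0% = growth of vehicle-treated control cultures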; conditions: S. cerevisiae rad52 mutant growth inhibition, active compounds read high
In short: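 Growth of repair-deficient yeast cells was compared between compound-treated and vehicle-treated cultures to give percent inhibition.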

[2] = NCI Yeast Anticancer Drug Screen. Data for the rad50EPP+ strain (AID 151);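 further: 0% = growth of vehicle-treated control cultures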; conditions: S. cerevisiae rad50 mutant strain, active compounds read high
In short: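 Measured: growth inhibition of rad50EPP+ yeast. Reference: vehicle-treated controls. Screen uses strains with defined genetic alterations in DNA damage repair or cell cycle control.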

[3] = NCI Yeast Anticancer Drug Screen. Data for the mgt1 strain (AID 153); conditions: S. cerevisiae mgt1 mutant growth inhibition, active compounds read high
In short: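 Compounds were applied to mgt1 mutant yeast, and growth was then compared against vehicle-treated control cultures to give percent inhibition.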

[4] = NCI Yeast Anticancer Drug Screen. Data for the rad50 strain (AID 155);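 further: 0% = growth of vehicle-only cultures of the same strain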; conditions: S. cerevisiae rad50 strain growth inhibition, active compounds read high
In short: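 Genetically altered yeast (DNA repair pathway); compound treatment; growth inhibition vs vehicle ctrl.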

[5] = NCI Yeast Anticancer Drug Screen. Data for the mec2-1 strain (AID 157); conditions: S. cerevisiae mec2-1 strain, active compounds read high
In short: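 Compounds were applied to mec2-1 yeast cells. Their growth was then compared with that of vehicle-treated cultures to give growth inhibition.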

[6] = NCI Yeast Anticancer Drug Screen. Data for the rad14 strain (AID 159);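 further: 0% = growth of vehicle-treated control cultures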; conditions: S. cerevisiae rad14 strain growth inhibition, active compounds read high
In short: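 Test compounds were applied to a repair-deficient yeast strain. Its growth was then compared with that of cultures given vehicle alone, and inhibition was expressed relative to those controls.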

[7] = NCI Yeast Anticancer Drug Screen. Data for the sgs1 mgt1 strain (AID 161);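 further: 0% = growth of cultures given vehicle only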; conditions: S. cerevisiae sgs1 mgt1 strain, active compounds read high
In short: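 Growth of a repair-deficient yeast mutant was monitored after compound treatment and expressed as inhibition relative to vehicle-treated cultures.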

[8] = NCI Yeast Anticancer Drug Screen. Data for the CLN2oe strain (AID 163);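 further: 0% = growth of vehicle-only control cultures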; conditions: S. cerevisiae CLN2oe strain, active compounds read high
In short: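 Cells of an engineered yeast line with disturbed cell-cycle regulation are treated with compound. Inhibition of growth is then calculated relative to the vehicle-treated reference.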

[9] = NCI Yeast Anticancer Drug Screen. Data for the cln2 rad14 strain (AID 165);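 further: 0% = growth equal to vehicle treated cultures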; conditions: S. cerevisiae cln2 rad14 strain, active compounds read high
In short: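 Strain: cln2 rad14 yeast, altered in cell cycle control and DNA damage repair. Read-out: growth inhibition vs vehicle.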

[10] = NCI Yeast Anticancer Drug Screen. Data for the bub3 strain (AID 167); conditions: S. cerevisiae bub3 mutant strain, active compounds read high
In short: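 Yeast carrying a defined mutation is treated with each compound, and growth is compared with that of vehicle-exposed cells to give inhibition.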

[11] = NCI Yeast Anticancer Drug Screen. Data for the wt2 strain (AID 169);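 further: 0% = growth of vehicle-treated yeast cultures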; conditions: S. cerevisiae wt2 strain growth inhibition, active compounds read high
In short: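 Growth of compound-treated yeast is measured and expressed as inhibition relative to vehicle-only controls.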

[12] = NCI Yeast Anticancer Drug Screen. Data for the mlh1 strain (AID 171);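 further: 0% = growth of vehicle-treated control cultures of the same strain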; conditions: S. cerevisiae mlh1 strain growth inhibition, active compounds read high
In short: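 Test agents were incubated with yeast bearing a defined DNA damage repair or cell cycle control alteration; values are growth inhibition normalised to vehicle-treated cultures.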

[13] = NCI Yeast Anticancer Drug Screen. Data for the sgs1 strain (AID 173);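 further: 0% = growth of vehicle-only control cultures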; conditions: S. cerevisiae sgs1 mutant, active compounds read high
In short: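 Strain with an altered DNA repair or cell cycle pathway exposed to compound. Growth then measured. Value = inhibition versus vehicle control.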

[14] = NCI Yeast Anticancer Drug Screen. Data for the mlh1 rad18 strain (AID 175); conditions: S. cerevisiae mlh1 rad18 strain growth inhibition, active compounds read high
In short: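 A repair-deficient yeast strain is exposed to test compound, and growth is scored relative to vehicle-treated controls.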

[15] = NCI Yeast Anticancer Drug Screen. Data for the rad18 strain (AID 177); conditions: S. cerevisiae rad18 mutant growth inhibition, active compounds read high
In short: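 DNA-repair-defective yeast; compound treatment; growth inhibition scored against vehicle.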

[16] = at 5.0 µM (retest, dose inferred, filed as 0.5)
[17] = at 50.0 µM (retest, dose inferred, filed as 5.0)

Measured: growth inhibition

CSC(=S)N/N=C(\C)c1cccc(C)n1
inactive: [1]; at 1.2 µM -3% | [1]; at 3.7 µM -5% | [1]; at 11.0 µM -8% | [1]; at 33.0 µM 47% | [2]; at 1.2 µM -3% | [2]; at 3.7 µM -3% | [2]; at 11.0 µM -3% | [2]; at 33.0 µM 5% | [3]; at 1.2 µM -7% | [3]; at 3.7 µM -11% | [3]; at 11.0 µM -10% | [3]; at 33.0 µM 39% | [4]; at 1.2 µM -4% | [4]; at 3.7 µM 2% | [4]; [16] -6% | [4]; at 11.0 µM 11% | [5]; at 1.2 µM -6% | [5]; at 3.7 µM -13% | [5]; [16] 28% | [5]; at 11.0 µM -10% | [5]; at 33.0 µM 62% | [6]; at 1.2 µM -8% | [6]; at 3.7 µM 6% | [6]; at 11.0 µM -5% | [6]; at 33.0 µM 44% | [7]; [16] 23% | [8]; at 1.2 µM -24% | [8]; at 3.7 µM -24% | [8]; at 11.0 µM -15% | [8]; at 33.0 µM 21% | [9]; [16] 59% | [10]; at 1.2 µM -14% | [10]; at 3.7 µM -20% | [10]; [16] 19% | [10]; at 11.0 µM 9% | [10]; at 33.0 µM 34% | [11]; at 1.2 µM -6% | [11]; at 3.7 µM -6% | [11]; at 11.0 µM -5% | [11]; at 33.0 µM 63% | [12]; at 1.2 µM -11% | [12]; at 3.7 µM -1% | [12]; at 11.0 µM -6% | [12]; at 33.0 µM 29% | [13]; at 1.2 µM -3% | [13]; at 3.7 µM -5% | [13]; at 11.0 µM -4% | [13]; at 33.0 µM 57% | [14]; [16] 20% | [15]; at 1.2 µM -5% | [15]; at 3.7 µM -5% | [15]; at 11.0 µM 10%
active: [1]; at 100.0 µM 97% | [2]; at 100.0 µM 98% | [3]; at 100.0 µM 98% | [4]; at 33.0 µM 93% | [4]; [17] 99% | [4]; at 50.0 µM 99.4% | [4]; at 100.0 µM 98% | [5]; [17] 99% | [5]; at 50.0 µM 99.4% | [5]; at 100.0 µM 98% | [6]; at 100.0 µM 98% | [7]; [17] 99% | [7]; at 50.0 µM 99.3% | [8]; at 100.0 µM 97% | [9]; [17] 98% | [9]; at 50.0 µM 99.2% | [10]; [17] 99% | [10]; at 50.0 µM 99.2% | [10]; at 100.0 µM 98% | [11]; at 100.0 µM 99% | [12]; at 100.0 µM 99% | [13]; at 100.0 µM 99% | [14]; [17] 99% | [14]; at 50.0 µM 99.2% | [15]; at 33.0 µM 75% | [15]; at 100.0 µM 96%
